The values below come from PubChem BioAssay (NCATS).

Structures are written as SMILES. Results filed as inconclusive are left out. A call without a number means that no potency is given here. Calls of active or inactive are those of the source. The call rests on the fitted dose curve; in most records, active means well fitted inhibition curve with a large enough effect; inconclusive means small, poorly fitted or top-dose-only effect, or effect the other way; inactive means flat fitted curve, though single readings scatter.
Potency means the concentration at half of the fitted maximal effect.

Ubiquitin carboxyl-terminal hydrolase 2 (Homo sapiens), sequence (O75604 whole entry, looked up): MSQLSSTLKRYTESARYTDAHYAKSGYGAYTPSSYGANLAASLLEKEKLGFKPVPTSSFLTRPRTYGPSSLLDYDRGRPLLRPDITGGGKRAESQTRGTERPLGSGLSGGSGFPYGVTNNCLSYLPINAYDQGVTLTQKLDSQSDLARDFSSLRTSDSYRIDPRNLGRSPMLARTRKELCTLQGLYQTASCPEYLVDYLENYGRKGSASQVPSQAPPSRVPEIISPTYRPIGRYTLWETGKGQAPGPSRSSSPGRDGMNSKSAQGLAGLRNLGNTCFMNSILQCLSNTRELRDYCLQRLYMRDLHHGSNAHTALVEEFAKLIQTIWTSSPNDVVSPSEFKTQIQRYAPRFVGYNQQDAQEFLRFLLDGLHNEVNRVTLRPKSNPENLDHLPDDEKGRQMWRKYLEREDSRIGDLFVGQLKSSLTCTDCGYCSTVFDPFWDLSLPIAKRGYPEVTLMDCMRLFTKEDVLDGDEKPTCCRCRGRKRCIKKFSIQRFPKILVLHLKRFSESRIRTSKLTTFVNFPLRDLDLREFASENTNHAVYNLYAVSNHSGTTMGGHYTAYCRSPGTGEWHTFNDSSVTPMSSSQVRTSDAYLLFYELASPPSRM

This assay addresses Ubiquitin carboxyl-terminal hydrolase 2 (Homo sapiens) (UniProt O75604). Put plainly: qHTS Validation Assay for Inhibitors of Ubiquitin-specific Protease USP2a Using CHOP2 as the Reporter (AID 463106). The note with it: USP2a cleavage of CHOP2 reporter, enzymatic; series mostly up to 38.3 µM. The text has this: NIH Molecular Libraries Screening Centers Network [MLSCN]
NIH Chemical Genomics Center [NCGC]
PI Name: Nicholson, Ben. Progenra Inc, Malvern, PA
Homeostasis of cellular proteins is maintained through a combination of synthesis and degradation. The pathway that accounts for the majority of protein degradation is the ubiquitin-proteasomal pathway. Ubiquitin (Ub) is highly conserved in all cells and the generation of a multi-Ub chain typically targets proteins for degradation by the proteasome. However, ubiquitination is highly reversible and dynamic. Deubiquitination, the reverse process, is catalyzed through the action of enzymes referred to as isopeptidases or deubiquitinating enzymes (DUBs). This group of enzymes is collectively responsible for maintaining adequate pools of free ubiquitin and regulating the ubiquitination status of cellular proteins. The class of DUBs referred to as the ubiquitin-specific proteases (USP) family functions endoproteolytically to cleave Ub chains from a wide range of protein substrates. USP2a deubiquitinates fatty acid synthase (FASN) which has recently been identified as an emerging oncology target. To identify inhibitors of USP2a a cell-free assay was employed.
The reporter enzyme chosen is an enterokinase called CHOP2, which is activated when the Ub is cleaved by USP2. The free and now activated reporter can subsequently act on its reporter substrate. […] The assay was developed by Progenra, Inc. and has been licensed for sale by LifeSensors, Inc. as Ub-CHOP2-Reporter-Kit (#PR1101).
NCGC Assay Protocol Summary:
The assay buffer, prepared fresh at the day of the assay, contains 20mM Tris-HCl pH 8.0, 2mM CaCl2, 2mM beta-Mercaptoethanol, 0.05% CHAPS. 3ul of 20nM (10nM final) USP2 core, which is stored on ice, is dispensed into a medium-binding black solid Kalypsys 1,536 well plate using the Kalypsys dispenser. The assay plate is then pinned with 23nL compound with the Kalypsys pintool in columns 5-48. The controls are pinned as follows: column 1 two-fold dilutions of 2M NEM in duplicate; column 2 2M NEM (final concentration 38.2mM); column 3&4 DMSO. The assay plate is incubated at RT for 30min. Subsequently, 1.5uL of 100nM (25nM final) Ub-CHOP2 and 1.5uL of 100nM (25nM final) Reporter Substrate (both stored on ice and protected from light) were dispensed into the plate using the Kalypsys dispenser. Plates were read after 60min RT incubation on a ViewLux (Perkin Elmer) plate reader using the following wavelengths Ex 485nm /Em 531nm.
Data were normalized to the to AC100 inhibition (NEM). Concentration-response curves were fitted to the normalized data and the concentration-response curves were then classified based on curve quality (r2), response magnitude and degree of measured activity. The time zero reading was used to flag fluorescence artifacts.
Keywords: ubiquitination, deubiquitination, proteases, profluorescent, MLSMR, MLPCN, NIH Roadmap, qHTS, NCGC
For orientation: qHTS replaces the single test concentration by a dilution series.
Consider `NC(=O)CN1CC(O)CC1=O` (stereo not given), for which the Potency result was “inactive”. With `NCCc1c[nH]c2ccccc12` the entry was “inactive”; with `Clc1ccc(C(c2ccc(Cl)cc2)n2cc[n+](CC(OCc3ccc(Cl)cc3Cl)c3ccc(Cl)cc3Cl)c2)cc1` (stereo not given), 13.1 µM (active); with `CC(C)Oc1cccnc1N(C)C1CCN(Cc2ccccc2)CC1`, “inactive”.

For the molecule `C[C@]12CCC3C(CC[C@H]4C[C@H](O)CC[C@]34C)C1CC[C@@H]2C(=O)CO` (stereo not given in full), the Potency result is “inactive”. With `S=C(NC1CCCCC1)N1CCC(c2cnc[nH]2)CC1` the entry was “inactive”; with `CC1=NN=C(c2ccc(N)cc2)c2cc3c(cc2C1)OCO3`, “inactive”. For the molecule `CS(=N)(=O)CC[C@H](N)C(=O)O` (stereo not given in full), the Potency entry was “inactive”.

For the molecule `CN1C2CCC1CC(OC(=O)c1cc(Cl)cc(Cl)c1)C2` (stereo not given), the Potency entry is “inactive”.

As to `CCCN1CCC[C@H](c2cccc(O)c2)C1`, the Potency entry is “inactive”. With `Cn1cnc(CCN)c1` the entry was “inactive”. Consider `O=C(Cc1ccc(Cl)c(Cl)c1)N1CCCCC1CN1CCCC1` (stereo not given), for which the Potency entry is “inactive”. With `O=C(O)Cc1cnc[nH]1` the entry was “inactive”; with `C[N+]1(C)C2CCC1CC(OC(=O)C(CO)c1ccccc1)C2` (stereo not given), “inactive”. As for `CN[C@@H]1C[C@@H](c2ccc(Cl)c(Cl)c2)c2ccccc21`, the Potency entry is “inactive”. The value for `NC(CP(=O)(O)O)C(=O)O` (stereo not given) was “inactive”; that for `NC1CC1c1ccccc1` (stereo not given) was “inactive”; that for `CC(=O)NCCc1c[nH]c2ccccc12` was “inactive”. For `CCCN(CCC)C1CCc2ccc(O)cc2C1` (stereo not given), the Potency result is “inactive”. In the case of `CNCCc1c[nH]c2ccc(O)cc12`, the Potency entry was “inactive”. With `CCCN1CCO[C@@H]2c3cc(O)ccc3OC[C@H]21` the entry was “inactive”. With `CC(=O)[C@H]1CCC2C3CC[C@H]4C[C@H](O)CC[C@]4(C)C3CC[C@@]21C` (stereo not given in full) the entry was “inactive”; with `NCc1cc(=O)[nH]o1`, “inactive”. The value for `Clc1cnc(Oc2ccc(Oc3ncc(Cl)cc3Cl)cc2)c(Cl)c1` was “inactive”; that for `c1ccc(C2(c3ccccc3)CC2C2=NCCN2)cc1` (stereo not given) was “inactive”. Turning to `CC[C@@]1(O)C(=O)OCc2c1cc1n(c2=O)Cc2cc3ccccc3nc2-1`, the Potency entry is “inactive”.

On to `NCCc1c[nH]c2ccc(O)cc12`, for which the Potency result is “inactive”.

On to `C[C@]12N[C@H](Cc3ccccc31)c1ccccc12`, for which the Potency result was “inactive”. In the case of `CNCCc1ccc(O)c(O)c1`, the Potency result was “inactive”. The value for `C[C@@H](N)Cc1cnc[nH]1` was “inactive”; that for `O=C(O)[C@@H]1CCN1` was “inactive”. The value for `O=C(O)CC[N+](=O)[O-]` was “inactive”. With `C[C@@H]1O[C@H](C[N+](C)(C)C)C[C@H]1O` the entry was “inactive”; with `c1ccc(CCCN2CCN(CCOC(c3ccccc3)c3ccccc3)CC2)cc1`, “inactive”; with `C#CCOC(=O)C1=CCCN(C)C1`, “inactive”.

In the case of `NC(=NCCC[C@H](N)C(=O)O)N[N+](=O)[O-]`, the Potency result was “inactive”. With `CCCN(CCC)[C@@H]1CCc2ccc(O)cc2C1` the entry was “inactive”; with `COc1cc(C(O)CN)ccc1O` (stereo not given), “inactive”.

Take `O=C1CCCN1CC#CCN1CCCC1`: the Potency result is “inactive”. Regarding `Cc1nccc2c1[nH]c1ccccc12`, the Potency entry is “inactive”.
